C2C12 statin – protects C2C12 myotubes from simvastatin toxicity | 330,000 tested, 0.78% active | ATP luminescence, 48 h; scaled: DMSO 0, geranylgeraniol control 100 | rescue of ATP level, % at 7.49 µM;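 active means mean ATP rescue above about 67%, or every replicate alone reaching that limit, limit read from the data, passing the limit was not always enough; inconclusive means no clear call, values can overlap the other calls; inactive means mean under the limit and some replicate under it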;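 further: myotubes were challenged with 10 µM simvastatin during compound exposure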
esBAF inh – SWI/SNF esBAF complex inhibition; reporter increase, % at 12.5 µM; mouse ES cells, Bmi1-luciferase knock-in reporter, 24 h; 100% = twice the neutral-well signal; AID 602393; 350,000 tested, 2% active; in the data active means activation above about 40%; inconclusive means no clear call, values can overlap the other calls;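 further: 0% = median of the plate's neutral control wells and 100% = double that signal; a rise in the Bmi1 reporter signal indicates esBAF inhibition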
Wnt act – Wnt/beta-catenin pathway activation. Wnt/beta-catenin reporter cell assay, activator, plate reader. activation, % at 9.35 µM. 300,000 tested, 1.2% active; in the data active means activation above about 30%, passing the limit was not always enough; inconclusive means no clear call, values can overlap the other calls;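 further: 0% = neutral control wells and 100% = positive control wells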
MITF act – increases MITF-driven TRPM1 promoter luciferase signal. AID 588334. 300,000 tested, 0.75% active. SK-MEL-5 TRPM1-promoter luciferase, 24 h; % of positive control, neutral wells = 0. activation, % at 12.5 µM;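 active means mean activation of at least 80% with every replicate also reaching 80%; inconclusive means mean reaches 80% but some replicate falls short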;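 further: 0% = neutral control wells and 100% = parthenolide positive control wells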
* = called active by the depositor; u = inconclusive; x = not tested or not shown. The list is not random: actives were taken first. Their share in the collection is about 3%.

SMILES	C2C12 statin	esBAF inh	Wnt act	MITF act
CCCC(=O)c1ccc(N2CCCCC2)c(F)c1	x	x	u	78
C/C=C/c1cnc2c(c1)C(=O)N([C@@H](C)CO)C[C@@H](C)[C@@H](CN(C)C(=O)NC1CCCCC1)O2	8	-1	x	x
Cc1ccc(S(=O)(=O)Nc2ccc3c(c2)CC(=O)N([C@@H](C)CO)C[C@@H](C)[C@H](CN(C)Cc2ccc(-c4ccccc4)cc2)O3)cc1	103*	2	x	x
COc1cccc(-c2cn(CC[C@H]3CC[C@@H](NS(=O)(=O)c4ccccc4Cl)[C@@H](CO)O3)nn2)c1	-3	2	x	x
CCCc1cc2c(=O)c(-c3ccccn3)c(C)oc2cc1O	47	10	1	-10
O=C(/C=C/Nc1ccccc1F)c1ccc(Br)cc1	x	x	46*	32
COc1ccc(CN(C)C[C@@H]2Oc3ccc(NS(=O)(=O)c4ccc(Cl)cc4)cc3CC(=O)N([C@H](C)CO)C[C@H]2C)cc1	95*	3	x	x
CCNC(=O)C[C@H]1CC[C@H]2[C@H](COc3ccc(NC(C)=O)cc3C(=O)N2C)O1	0	2	x	x
Cc1ccn(CC(=O)NC2CC(C)(C)Cc3c2cnn3-c2ccc(F)cc2)n1 (stereo unspecified)	-3	42*	-2	61
CSc1ccc(C2c3[nH]c4ccccc4c3CCN2C(=O)c2ccnn2C)cc1 (stereo unspecified)	x	x	42*	31
Cc1ccc(-n2nnc(-c3cc4ccccc4nc3Cl)n2)cc1	17	45*	1	x
CC(=O)c1ccc(-n2c(-c3cc(-c4ccco4)[nH]n3)n[nH]c2=S)cc1	84*	5	-1	0
O=C(COc1cc(Cl)c(Cl)cc1Cl)Nc1ccncc1	-7	12	10	x
O=C(NC(=S)NC1CCCCC1)c1ccc(F)cc1	-8	60*	21	59
COc1ccc(NC(=O)c2cc(-c3ccco3)on2)c(OC)c1	-6	8	-1	2
O=C(/C=C1\OCc2ccccc21)c1ccccc1	x	x	45*	x
C[C@@H]1CN([C@H](C)CO)C(=O)c2cc(-c3ccccc3)cnc2O[C@@H]1CN(C)CC1CC1	10	-1	x	x
C[C@@H]1CN([C@@H](C)CO)C(=O)Cc2cc(NC(=O)CCC(F)(F)F)ccc2O[C@H]1CN(C)Cc1ccccc1	0	1	x	x
O=C1c2ccccc2C(=O)N1CCc1c[nH]c2ccccc12	x	x	5	111*
O=c1c2ccccc2nc(-c2ccc(Cl)cc2Cl)n1CCCn1ccnc1	100*	-4	0	x
COC(=O)c1c(C)[nH]c(C(=O)OCc2ccc(F)cc2)c1C	-4	46*	x	114*
Cc1cc2nc(N3CCN(C(=O)c4ccco4)CC3)sc2cc1C	-13	69*	u	116*
N#C[C@@H]1[C@@H](c2ccc(C#Cc3cccc(F)c3)cc2)[C@@H](CO)N1C(=O)C1CCCC1	21	50*	x	x
O=C(Nc1ccc2c(c1)OCO2)c1ccc(Cl)s1	-12	0	x	59
COc1ccc(/C(C)=N/Nc2cccc(C(=O)O)c2)cc1OC	9	53*	5	8
SMILES	C2C12 statin	esBAF inh	Wnt act	MITF act
CCOc1ccccc1CNC(=O)c1cn(C)c(=O)c2c1c1ccccc1n2C	-26	-7	47*	-5
Cc1cc(C(F)(F)F)c2sc(N)nc2n1	85*	-8	-2	x
O=C(Nc1ccc(SC(F)F)cc1)c1ccc(F)cc1	x	x	17	87*
O=C(NCCCN1CCCCC1)c1ccc2c(c1)NC(=O)C(N1CCCCC1)S2 (stereo unspecified)	x	x	x	-5
C[C@@H]1CN([C@@H](C)CO)C(=O)c2cc(N(C)C)ccc2O[C@@H](C)CCCCO[C@H]1CN(C)S(=O)(=O)c1cn(C)cn1	25	0	x	x
COc1ccc(CCNC(=O)COC(=O)/C=C/c2ccc3c(c2)OCO3)cc1	4	47*	-3	14
O=C(Nc1nccs1)c1ccc2ccccc2c1	-5	7	22	47
CCCCn1cnc2cc(NCc3cccc(OC)c3O)ccc21	5	27	3	21
CNC(=O)C[C@@H]1CC[C@@H]2[C@H](COc3ccc(NC(=O)Nc4ccc(Cl)cc4)cc3C(=O)N2C)O1	-6	0	x	x
COc1cccc2c1OCC(C(=O)Nc1nccs1)=C2	-5	u	u	119*
Cc1ccccc1-c1cnc2c(c1)C(=O)N([C@@H](C)CO)C[C@H](C)[C@@H](CN(C)CC1CCCCC1)O2	-65	0	x	x
C/C=C/c1cnc2c(c1)C(=O)N([C@@H](C)CO)C[C@@H](C)[C@H](CN(C)S(=O)(=O)c1ccccc1F)O2	16	-6	x	x
COc1ccc2oc(C(=O)N3CCN(S(=O)(=O)c4ccc(F)cc4)CC3)c(C)c2c1	-8	0	-1	11
C[C@H](NC(=O)C[C@H]1CC[C@H]2[C@@H](COC[C@@H](O)CN2C(=O)Nc2cc(Cl)cc(Cl)c2)O1)c1ccccc1	-16	6	x	x
Cc1ccc(S(=O)(=O)N(C)C[C@H]2Oc3c(NC(=O)Nc4ccccc4)cccc3C(=O)N([C@H](C)CO)C[C@@H]2C)cc1	-37	2	x	x
C[C@@H]1CCCCO[C@@H](CN(C)Cc2ccc(C(F)(F)F)cc2)[C@H](C)CN([C@@H](C)CO)C(=O)c2cc(NC(=O)NC3CCCCC3)ccc2O1	x	11	x	x
CCS(=O)(=O)c1ccc(C=NNc2nc3ccccc3o2)cc1	x	x	-3	104*
COCC(=O)N1CC[C@@H]2[C@@H](CO)N(C)c3ccc(-c4cccc(OC)c4)cc3[C@@H]21	22	1	x	x
Cc1ccc2nc(-c3ccc(NS(=O)(=O)c4ccc(F)cc4)cc3)sc2c1	x	x	44*	40
COC(=O)c1ccc2c(c1)C(=O)/C(=C/c1ccc(O)cc1)O2	-6	u	13	39
Cc1cnc(C(=O)Nc2ccc(C(C)C)cc2)cn1	x	x	39*	131*
Cc1ccc(S(=O)(=O)Nc2ccc3c(c2)CC(=O)N([C@H](C)CO)C[C@H](C)[C@H](CN(C)S(=O)(=O)c2cccs2)O3)cc1	21	-7	x	x
COc1ccccc1NC(=O)N[C@@H]1CC[C@H](CC(=O)N[C@H](C)c2ccccc2)O[C@@H]1CO	15	5	x	x
O=C(Nc1ccc(Cl)cc1)Nc1ccc2c(c1)OCO2	-16	60*	38*	63
COc1ccc(NS(=O)(=O)c2ccc3c(c2)OCCO3)cc1OC	-13	-17	-4	-24
